According to the supplement of paper PMC6897291:

Tested on: RIVA
Experiment: growth inhibition by drug alone (1 - RLU/untreated control) (fraction); higher = stronger inhibition
Conditions: 177Lu-lilotomab satetraxetan 0 ug/ml
Procedure: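 RIVA (RI-1) ABC-DLBCL cells were pretreated or not for 18 h with 0.5 ug/ml 177Lu-lilotomab satetraxetan (600 MBq/mg), washed and seeded (3000 cells/well) on 384-well plates pre-printed with the Selleck Cambridge Cancer Compound library. Viability was read by RealTime-Glo luminescence on days 3-6 after seeding. Effect = 1 - RLU/mean RLU of the 48 untreated no-drug control wells per plate; Bliss score = (M-E)/(1-Fa).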

Row | Structure (SMILES) | growth inhibition by drug alone (10 nM, time (day): 3) | growth inhibition by drug alone (10 nM, time (day): 4) | growth inhibition by drug alone (10 nM, time (day): 5) | growth inhibition by drug alone (10 nM, time (day): 6) | growth inhibition by drug alone (100 nM, time (day): 3) | growth inhibition by drug alone (100 nM, time (day): 4) | growth inhibition by drug alone (100 nM, time (day): 5) | growth inhibition by drug alone (100 nM, time (day): 6)
1 | CC(C)n1nc(-c2ccc3oc(N)nc3c2)c2c(N)ncnc21 | 0.258 | 0.176 | 0.117 | -0.0267 | 0.716 | 0.708 | 0.699 | 0.63
2 | COc1ccc(CNC(=O)Nc2ncc([N+](=O)[O-])s2)cc1 | -0.12 | -0.122 | -0.158 | -0.156 | 0.108 | 0.0378 | -0.00577 | -0.0255
3 | COc1cc2nccc(Oc3ccc(NC(=O)NC4CC4)c(Cl)c3)c2cc1C(N)=O [E7080 (Lenvatinib)] | -0.272 | -0.277 | -0.3 | -0.325 | -0.113 | -0.192 | -0.168 | -0.219
4 | COc1cc2c(cc1O)CC[C@@H]1[C@@H]2CC[C@]2(C)[C@@H](O)CC[C@@H]12 [2-Methoxyestradiol] | -0.258 | -0.3 | -0.405 | -0.422 | -0.594 | -0.529 | -0.534 | -0.63
5 | Cc1ccc(-c2csc3ncnc(SCCC(=O)O)c23)cc1 | -0.135 | -0.215 | -0.266 | -0.425 | -0.333 | -0.33 | -0.376 | -0.529
